This is part of a sample that, as a whole, favours compounds with a hit. Of some 83,000 tested, about 20% had one in any assay.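 Step 1: grow cells in 96-well plates. Step 2: add test compound at a single concentration. Step 3: incubate 48 h. Step 4: record percent growth.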 A number with no mark means an inactive call. Calls of active or inactive are those of the source. The calls were made as follows: active = growth percent below 10; inactive = the rest.

Common to all, as to assay: NCI-60 one-dose screen, 48 h (100 = growth as untreated, 0 = no growth, -100 = all killed)
Holding throughout (conditions): 10 µM unless noted

For test [1], the system named is SR leukemia.
Test [2] relates to RPMI-8226 leukemia.
Test [3] deals with OVCAR-8 ovarian.
Test [4] concerns OVCAR-5 ovarian.
The test system of test [5] is OVCAR-4 ovarian.
For test [6], the system named is SK-OV-3 ovarian.
Test [7] has as its system IGROV1 ovarian.
Test [8] concerns OVCAR-3 ovarian.
Test [9] deals with HS 578T breast.
Test [10] deals with NCI/ADR-RES ovarian.

As to `CC(Nc1ncnc2ccc(-c3cnc4cnccn34)cc12)c1ccccc1` (stereo not given), the growth in [1] was 38.9%; in test [2], 46.6%; in test [3], 59.7%; in test [4] it was 68.2%; in test [5], 41.4%; in test [6] it was 60.6%. In addition, the growth is 5.93% (active) in test [7], 67.5% in test [8], 63.1% in [9] and 52.6% in [10].
On to `Cc1[nH]c(C(=O)Nc2ccccc2OCc2cccc(C(=O)NCCN)c2)cc1Cl`, for which the growth in test [1] was -3.39% (active); in [2], 89.6%; in [3], 84.7%; in test [4] it was 97%; in [5], 102%; in test [6] it was 101%. The growth in [7] was 94.5%; in test [8] it was 109%; in [9], 102%; in test [10], 99.4%.
Take `COC(=O)c1cccc(NC2=C(Cl)C(=O)C(C)=C(C)C2=O)c1`: the growth was 30% in test [1]; 58.3% in [2]; 99.4% in test [3]; 101% in test [4]; -36.7% (active) in test [5]; 106% in [6]. In addition, the growth in test [7] is 56.2%; in test [8] it was 94.2%; in test [9], 88.1%; in [10] it was 98.2%.
On to `O=C(CSc1nc2ccccc2c(=O)n1CCc1ccccc1)Nc1ccc(S(=O)(=O)Nc2ccc(Cl)nn2)cc1`, for which the growth was 95.9% in test [1]; 102% in test [2]; 92% in [3]; 95.8% in test [4]; 93.1% in test [5]; 94.1% in test [6]. In addition, the growth in test [7] is 95.6%; in test [8], 98.8%; in test [9], 97.1%; in test [10], 91.7%.
In the case of `O=C(CSc1nc2ccccc2c(=O)n1-c1ccccc1)Nc1ccc(S(=O)(=O)Nc2nccs2)cc1`, the growth is 65% in test [1]; 36.8% in test [2]; 89.7% in test [3]; 56.9% in test [4]; 77.5% in test [5]; 103% in test [6]. The growth in test [7] was 83%; in test [8], 38.9%; in [9], 60.3%; in test [10] it was 98.3%.
With `COc1cc2c3c(cc4c5c(ccc4c3c1OC)OCO5)N(CCN(C)C)C2=O`, the growth is -1.44% (active) in test [1]; -21.7% (active) in [2]; 9.28% (active) in test [3]; -6.73% (active) in test [4]; -4.27% (active) in [5]; 2.24% (active) in test [6]. The growth in test [7] is -11.3% (active); in test [8], 0.51% (active); in test [9] it was -8.56% (active); in test [10], 4.67% (active).
`N#C/C(=N\Nc1ccc(F)cc1)C(=O)Nc1cc(-c2ccccc2)nn1-c1ccccc1`: the growth in test [1] was 24.1%; in test [2], 11.9%; in test [3] it was 11%; in test [4], 19.8%; in [5], 1.96% (active); in test [6] it was -14.8% (active). The growth in test [7] was 24.7%; in test [8], 11.2%; in test [9], 25.9%; in test [10], 3.07% (active).
On to `COc1cccc2c1[C@H](OC)[C@]13O[C@@]1(C2=O)[C@H](O)[C@H](C)[C@@](O)(C(=O)[C@@H]1O[C@H]1C)[C@@H]3O`, for which the growth is -30% (active) in test [1]; -27.5% (active) in [2]; -13.2% (active) in test [3]; 6.04% (active) in test [4]; -13.3% (active) in [5]; -10.4% (active) in test [6]. The growth in test [7] was 7.69% (active); in test [8], -34.6% (active); in test [9], -30% (active); in test [10] it was -23% (active).
As to `CCCc1cc2cc(-n3nc(CC)c4c3CC(C)(C)CC4=O)cc(NC3CCC(O)CC3)c2c(=O)[nH]1` (stereo not given), the growth in test [1] was 0.947% (active); in test [2], 12.4%; in test [3], 21.9%; in test [4] it was 35.2%; in test [5] it was 64.9%; in test [6] it was 27.2%. The growth in test [7] was 25.4%; in test [8] it was 46.7%; in [9], 16.1%; in [10] it was 39.9%.
For the molecule `COc1cc2oc(-c3cccc(NC(=O)c4cccc([N+](=O)[O-])c4)c3)cc(=O)c2c(OC)c1OC`, the growth in [1] is 55.2%; in test [2], 48.8%; in [3], 6.56% (active); in test [4], 72.1%; in test [5], 37.6%; in test [6], 85.9%. Moreover, the growth in [7] is 64.6%; in test [8] it was 59%; in test [9], -10.3% (active); in test [10], 34.6%.
Take `O=C(CCCCCCNC(=O)C(O)(O)C(F)(F)F)Nc1ncc(-c2ccccc2)s1`: the growth in [1] is 10.9%; in test [2] it was 14.6%; in test [3] it was -2.23% (active); in test [4] it was -0.912% (active); in [5], 18.9%; in test [6], -23.8% (active). For the same molecule, the growth is -23.5% (active) in [7], -43% (active) in test [8], 0.452% (active) in test [9] and 2.08% (active) in [10].
Take `CCOc1cccc(/C(N)=N/C(N)=N/c2nc3ccccc3s2)c1`: the growth in test [1] was 6.28% (active); in test [2], 77.3%; in [3], 68.8%; in test [4] it was 98.8%; in test [5] it was 95.1%; in test [6] it was 132%. Also, the growth in [7] is 56%; in test [8] it was 104%; in [9], 96.3%; in test [10], 49.7%.
With `N#Cc1cnc2ccc(-c3cnc4n[nH]nc4c3)cc2c1N1CCc2cc(F)c(Cl)cc21`, the growth was 3.77% (active) in test [1]; 15.8% in test [2]; 16.7% in [3]; 31.6% in [4]; -16.9% (active) in test [5]; -0.177% (active) in test [6]. Moreover, the growth in test [7] is -8.77% (active); in test [8] it was 26.2%; in test [9] it was -10.7% (active); in test [10], 45%.
Take `O=C(CSc1nnc(-c2ccc(Cl)cc2)n1-c1ccccc1)Nc1cccc(F)c1`: the growth in test [1] was 37.2%; in test [2], 40.5%; in test [3], 35.7%; in test [4], 41.9%; in test [5] it was -46.4% (active); in test [6], 78.6%. Further, the growth was 20.3% in [7], 51.9% in test [8], 28% in [9] and 37% in test [10].
Regarding `COc1ccc2c(c1)c(-c1nc(N)nnc1-c1c[nH]c3ccccc13)cn2C`, the growth in test [1] is 14.8%; in test [2], 41.8%; in [3], 51.3%; in test [4], 72.2%; in test [5] it was 66.4%; in test [6], 63%. Further, the growth is 30.5% in test [7], 19.7% in [8], 35.3% in [9] and 49.8% in [10].
Turning to `Cn1ncc2c(C(=O)c3ccc(F)cc3)nc(C(C)(C)C)nc21`, the growth in [1] is 102%; in [2], 100%; in [3], 105%; in test [4], 98.2%; in test [5], 107%; in test [6], 112%. In addition, the growth in test [7] was 103%; in test [8] it was 98.6%; in test [9], 96.5%; in test [10], 107%.
With `CC(O)c1cccc(/C(N)=N/C(N)=N/c2nc3ccccc3s2)c1` (stereo not given), the growth in test [1] was 82.3%; in test [2] it was 67.3%; in test [3], 97.2%; in [4], 100%; in test [5] it was 105%; in [6], 105%. The growth was 92.5% in test [7], 102% in test [8], 91.9% in [9] and 95.6% in test [10].
For `O=C(CSc1nc2ccccc2c(=O)n1-c1ccc(Cl)c(Cl)c1)Nc1ccc(S(=O)(=O)Nc2ccc(Cl)nn2)cc1`, the growth was 108% in [1]; 106% in test [2]; 94% in [3]; 91.1% in test [4]; 97.7% in test [5]; 88.8% in test [6]. The growth in test [7] is 95.8%; in test [8], 106%; in test [9], 91.2%; in [10] it was 99.8%.
As for `Cc1ccc(C(=O)Nc2ccc(CNCCN3CCOCC3)c(C(F)(F)F)c2)cc1C#Cc1cnc2cccnn12`, the growth in test [1] is -15.7% (active); in test [2], -12.8% (active); in test [3] it was 13.3%; in test [4] it was 33.5%; in [5], 25.1%; in [6], 57.7%. Also, the growth in test [7] is 10.6%; in [8], 21.6%; in [9] it was -13.3% (active); in test [10], 5.66% (active).
With `Cc1[nH]c(C(=O)Nc2ccc(C(=O)NCC3CCNCC3)cc2OC(C)C)c(Cl)c1Cl`, the growth was -0.735% (active) in [1]; 42.3% in test [2]; 86.6% in test [3]; 84.9% in [4]; 89.5% in test [5]; 97.3% in [6]. For the same molecule, the growth was 54.4% in test [7], 85.6% in [8], 69.1% in [9] and 100% in test [10].
For the molecule `CNC(=O)c1cc(-c2ccc(NC(=S)Nc3cccc(C(F)(F)F)c3)cc2)nc2cccnc12`, the growth in test [1] was 80.8%; in test [2], 95.2%; in test [3] it was 93.9%; in test [4] it was 102%; in test [5], 96.6%; in test [6] it was 105%. Moreover, the growth in test [7] was 103%; in [8], 109%; in test [9], 105%; in test [10], 95.3%.
With `COc1ccc(OC)c(CCn2cncc2-c2c[nH]c3ccc(Cl)cc23)c1`, the growth in test [1] was 16.3%; in [2] it was 33.9%; in test [3], 40.5%; in test [4] it was 83.9%; in test [5], 16.2%; in test [6], 43.1%. Further, the growth was 58.8% in test [7], 40% in test [8], 57.1% in [9] and 29.8% in test [10].

These data come from PubChem BioAssay (NCI).
